# High-throughput results: PubChem BioAssay, National Center for Advancing Translational Sciences (NCATS)
# Many of the other results were omitted from the sample, so hits are more common in it than they were.
# IMPase inh: qHTS Assay for Identifying the Cell-Membrane Permeable IMPase Inhibitors. CHO-M1 cells, IP1 accumulation, HTRF TR-FRET ratio. 120,000 tested, under 10 active. Inositol monophosphatase 1 (Rattus norvegicus), P97697. inhibition (IP1 accumulation), % at 46.1 µM; active = well fitted curve in the direction sought with a large enough effect in the signal ratio, not every such curve was filed as active; inconclusive = small, poorly fitted or top-dose-only effect, or a change in a side signal; inactive = no such curve, though single readings can be large or run the other way; the % refers to the signal ratio;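 note: cells stimulated with carbachol in lithium chloride buffer; plate controls were DMSO basal wells for no effect and reference inhibitor wells for full effect; higher means more IMPase inhibition seen as more IP1 and lower FRET ratio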
# Target sequence (P97697 whole entry, looked up): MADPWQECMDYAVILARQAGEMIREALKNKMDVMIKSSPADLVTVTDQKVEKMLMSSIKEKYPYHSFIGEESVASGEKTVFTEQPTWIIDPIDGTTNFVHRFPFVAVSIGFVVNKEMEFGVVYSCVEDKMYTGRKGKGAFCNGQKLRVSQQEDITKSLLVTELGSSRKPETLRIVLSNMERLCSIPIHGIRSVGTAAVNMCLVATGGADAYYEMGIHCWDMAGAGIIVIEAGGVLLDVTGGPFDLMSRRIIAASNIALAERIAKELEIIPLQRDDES
#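 Measured: the HTRF emission ratio (665/620 nm) plus the 620 nm donor channel, each fitted to the Hill equation to give AC50. Cells were CHO-M1 given compounds up to 46 uM and a 30 min carbachol stimulation at 37C.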
# LMNA splice mod: qHTS Assay for Modulators of Lamin A Splicing; AID 1487, 2009; HeLa LMNA splicing GFP/RFP minigene ratio, 48 h; actives 0.01% (n = 200,000); Potency, µM (series often up to 46.1 µM), for inactives: at the highest dose ratio change, negative = inhibition, actives largely listed as inhibitors; active = well fitted inhibition curve with a large enough effect in the signal ratio, with a control signal flat, not every such curve was filed as active; inconclusive = small, poorly fitted or top-dose-only effect, or effect the other way, or a change in a side signal; the % refers to the signal ratio; note: potency is the fitted concentration of half-maximal effect
#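 Read-out is the ratio of GFP to DsRed2 object intensity, acquired by 488 nm laser-scanning cytometry on HeLa lamin A-EGFP minigene reporter cells. Compound incubation 48 hrs at 37 °C in Opti-MEM with 2% FBS; DMSO 0.5% final.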
# PNC assembly inh: High Content Assay for Compounds that inhibit the Assembly of the Perinucleolar Compartment | PC3M PTB-GFP, PNC prevalence imaging, 16 h; stronger effect = lower value | activity change (PNC), negative = inhibition, % at 10 µM | actives 3.1% (n = 140,000) | AID 2417, 2010;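 active = readout at or below -70, meaning at least 70% loss of cells showing the perinucleolar compartment, a nuclear body marking cancer cells; inconclusive = readout between -30 and a set limit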;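 note: plate controls were DMSO wells for no effect and camptothecin positive control wells for full effect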
#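 PC3M cells stably expressing PTB-GFP, 750–1000 cells/well, treated 16 h at 37 °C with compound (23 nl of library stock), in duplicate. After paraformaldehyde fixation and Hoechst stain, imaged at 20x; PNC prevalence scored by image analysis.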
# * marks the source's active call; other numbers are inactive results; ? = inconclusive; · = no result given; [ ] = remark or other dose. Unless noted, % is set by controls: 0 for no effect and ±100 for the full control effect.
SMILES,IMPase inh,LMNA splice mod,PNC assembly inh
O=C(Nc1ccc(O)c2c(=O)cc(-c3ccccc3Cl)oc12)c1cccc(Cl)c1,·,5%,-80*
NC(C(=O)O)C(O)C(=O)O (stereo not given),·,-4%,·
Cc1ccccc1Nc1nc2ccccc2s1,1,-5%,14
Cc1ccc(CN2CCCn3nc(C(=O)NC(C)C)cc3C2=O)cc1,·,-13%[46 µM],·
COc1ccccc1OCCCn1cc(C#N)c2ccccc21,13,?,-82*
CCOC(=O)c1sc(S(C)(=O)=O)c2c1CC(C)(C)C/C2=N/O,·,-21%[46 µM],·
COc1ccc2nc(NC(=O)CSc3nc(C)cc(C)n3)sc2c1,-1,?,32
CCn1c(Cc2ccccc2)nnc1SCC(=O)Nc1cc(C)on1,10,10%,-107*
CCc1nn2c(=O)cc(COC(=O)c3ccccc3NC(=O)COc3ccc(C)c(C)c3)nc2s1,·,8%[46 µM],·
COCCOC(=O)c1c(C)oc2ccc(OC(=O)c3ccc4c(c3)OCO4)cc12,-2[1.84 µM],-4%,-13
CCOC(=O)C(C(=O)Nc1ccccn1)C1CCCCC1 (stereo not given),-9,-3%,-6
Cc1ccccc1C(=O)NCC(=O)NNC(=S)NC(=O)c1ccccc1C,·,?,0
CCOC(=O)c1c(S(=O)(=O)N2CCC(C(=O)N3CCN(c4cc(C)ccc4C)CC3)CC2)c(C)n(C)c1C,·,-18%[46 µM],·
COc1ccccc1CNC(=O)c1cn(C)c2ccc(S(=O)(=O)N3CCCCC3)cc2c1=O,·,-6%[46 µM],·
CNCC(O)Cn1c(C(F)(F)F)nc2ccccc21 (stereo not given),-9,-1%,-100*
O=S(=O)(c1cccc(-c2nnc(-c3ccc(Br)cc3)o2)c1)N1CCCCCC1,12,-4%,-13
Cc1oc(-c2ccccc2Cl)nc1CSCC(=O)NC1CCCC1,-3,-4%,26
Cc1ccc(C(=O)Nc2cc3c(cc2C)n(C)c(=O)c(=O)n3C)cc1,·,1%[46 µM],·
COC(=O)CNC(=O)COC(=O)C(Cc1ccccc1)NC(=O)c1ccco1 (stereo not given),8,6%,-115*
Cc1nnc(N(Cc2ccccc2)C(=O)c2cnccn2)s1,1,2%,-88*
CCN(CC)CCOC(=O)c1cc(Cl)c(N)cc1OC,7,-16%,·
Cc1ccc(OCCCCn2c(-c3ccc(Cl)cc3)nc3ccccc3c2=O)cc1,-2,·,·
COC(=O)c1ccc(NC(=O)N2CCN(c3nnc(C)c4c(C)n(-c5ccccc5)nc34)CC2)cc1,·,-24%[46 µM],·
Cn1nc(CC(=O)NC2CCCCCCCCCCC2)c2ccccc2c1=O,0,2%,56
CCCOc1ccc(C(=O)Nc2ccc3oc(-c4ccncc4)nc3c2)cc1,-12,·,·
SMILES,IMPase inh,LMNA splice mod,PNC assembly inh
CCOC(=O)c1cc(NC(=O)Nc2ccccc2OC)c(C)nc1C,4,-3%,-81*
Cc1ccc(C(=O)N2CCN(c3ccccc3)CC2)cc1C,20,-13%,-107*
O=C(O)c1ccccc1C(=O)Nc1ccc(-n2nccc2C(F)(F)F)cc1,·,-24%[46 µM],·
CC(=O)Nc1nc(CCN2C(=O)c3ccccc3C2=O)cs1,·,-2%[46 µM],·
CCC(=O)NC(Nc1c(C)n(C)n(-c2ccccc2)c1=O)C(Cl)(Cl)Cl (stereo not given),·,31%[46 µM],·
COc1ccc(OC)c(S(=O)(=O)N2CCC(C(=O)NCCc3ccccc3)CC2)c1,5,0%,-23
COc1ccc(CNc2ncnc(N)n2)cc1,6,-17%,-101*
Cc1ccc(S(=O)(=O)NCCc2cn3c(C)csc3n2)cc1,·,-5%[46 µM],·
Cc1ccc(NC(=O)CN2C(=O)CCc3cc(S(=O)(=O)N4CCOCC4)ccc32)cc1F,·,1%[46 µM],·
Cc1cc(C)n2cc(CSCc3ccccc3)nc2n1,-3,-18%,-89*
COc1cc(OC)c(NS(=O)(=O)c2cc(C(=O)OCC(=O)NCC3CCCO3)ccc2OC)cc1Cl (stereo not given),·,-19%[46 µM],·
COC(=O)c1ccc(COC(=O)C(CCS(C)(=O)=O)N2C(=O)c3ccccc3C2=O)cc1 (stereo not given),?,2%,-104*
Cc1ccc(C(=O)NCC(C)(C)N2CCOCC2)s1,-7,7%,4
CCc1ccccc1NC(=O)c1nnn(CC(=O)Nc2ccccc2C)c1N,-11,5%,-102*
CCCCSc1nc2[nH]ncc2c(=O)[nH]1,·,13%,?
Cc1[nH]c2ccccc2c1C(=O)COC(=O)Cn1c(C(F)(F)F)nc2ccccc21,·,?,-105*
COCCn1c(SCC(=O)Nc2ccc(Br)cc2)nc2c([nH]c3ccccc32)c1=O,·,8%[46 µM],·
CCOc1ccc(CCNC(c2nnc(-c3ccccc3)o2)c2ccccc2Cl)cc1OCC (stereo not given),15,·,·
COc1ccc(Nc2nc(N)nc(CSc3nc(C)cc(C)n3)n2)cc1,·,21%[46 µM],·
CCc1ccc(OCC(=O)N(C)C2CCS(=O)(=O)C2)cc1 (stereo not given),-9,9%,3
CCC(=O)N1CCc2cc(Br)cc(S(=O)(=O)N3CCCCCC3)c21,2,-12%,-100*
CCCCNC(=O)Nc1ccccc1C(=O)NCCC,?,-9%,-100*
Cc1ccc(-c2cn3cccnc3n2)cc1NC(=O)C(C)(C)Oc1ccc(Cl)cc1,·,-4%[46 µM],·
O=C(Nc1nnc(C2CC2)s1)C1Cc2ccccc2CN1S(=O)(=O)c1ccccc1F (stereo not given),-19,-7%,-16
O=C(NC1CCCCCCC1)C1CCC(CNc2c(N3CCCC3)c(=O)c2=O)CC1 (stereo not given),-1,-5%,-119*
SMILES,IMPase inh,LMNA splice mod,PNC assembly inh
Cc1cccn2c(=O)c(C(=O)N3CCN(c4ccc(Cl)cc4)CC3)cnc12,·,14%[46 µM],·
CCc1ccccc1NC(=O)C(C#N)Cc1cccnc1 (stereo not given),-1,-7%,-82*
Cc1cc(N2CCC(C)CC2)nc(-n2nc(C)cc2C)n1,-3,?,-96*
CC(C)OC(=O)CSc1nnc(-c2ccncc2)n1N,-3,9%,-24
O=C1CC(N2CCCCC2)C(=O)N1c1ccccc1 (stereo not given),8,1%,-100*
CCCS(=O)(=O)c1c(S(=O)(=O)CCC)c2c3ccccc3ccn2c1C(=O)OC,6,-9%,-105*
COc1ccc(OCc2nnc(SC3CCOC3=O)n2-c2ccccc2)cc1 (stereo not given),3,1%,?
COc1ccc(Cl)cc1N(C)C(=O)Cc1noc2ccc(C)cc12,·,18%[46 µM],·
c1ccc2[nH]c3cc4ncnc4cc3nc2c1,·,0%,-81*
CC(=O)NCCNc1ncnc2ccc(-c3ccccc3C(F)(F)F)cc12,·,-3%,·
O=C(/C=C/c1ccccc1Cl)N(Cc1ccc(Cl)cc1)C1CCS(=O)(=O)C1 (stereo not given),·,-13%,-98*
CCc1[nH]c(=O)c(C#N)c2c1CSC(C)(C)C2,-3,0%,5
C=C(C)CC1(NC(C)c2ccccc2)CCCCC1 (stereo not given),·,-1%,-109*
O=C(O)CCc1nn2c3ccccc3n(Cc3ccccc3F)c2nc1=O,·,-5%[46 µM],·
Cc1cc(C)c2oc(-c3cccc(NC(=O)c4cc5ccccc5o4)c3)nc2c1,-3,·,·
CCCSc1cc(N2CCCC2)nc(-c2ccccc2)n1,11,-7%,-7
